Source: PubChem
Vaccinia mCherry: vaccinia inhibition (mCherry reporter). Vaccinia virus mCherry reporter infection, fluorescence. Potency, µM (doses to about 36.5 µM), usual class: inhibitors. 310,000 tested, 0.63% active; calls by dose curve; tested in A549 cells; further: nearly all actives have a fitted effect of over 35% in size
HCV inh: HCV inhibition; Potency, µM (highest dose often 41.8 µM), most hits filed as inhibitors; AID 651820; 340,000 tested, 3.4% active; Huh7.5.1 HCVcc-Cre infection, luciferase reporter, 44 h
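Reporter virus HCVcc-Cre (~0.5 moi) infects cells exposed to compound; seeding density 1,000 cells/well with 4 h settling beforehand. Luminescence, 15 sec read, taken 44 h post-infection following a 15 min RT substrate incubation.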
VACV Venus inh: inhibitors of vaccinia virus (Venus reporter) | 330,000 tested, 0.46% active | Potency, µM (doses to about 36.5 µM), actives largely listed as inhibitors | Vaccinia virus Venus reporter expression, fluorescence; calls by dose curve; tested in A549 cells; further: nearly all actives have a fitted effect of over 30% in size
HCMV antiviral: inhibitors of human cytomegalovirus | HFF cells, HCMV-luciferase reporter, 72 h; stronger effect = lower value | activity change, negative = inhibition, % at 57.5 µM | 410,000 tested, 4.5% active; in the data active means activity change below about -60%; inconclusive means no clear call, values can overlap the other calls; inactive means above about -39%
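Luciferase read-out from HCMV-luciferase-infected HFFs (MOI 1 PFU/cell) 72 h post infection at 37C; compounds added after 16 h cell attachment; activity normalized between buffer-only basal and Salinomycin (10uM) inhibitor controls.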
Sm TGR inh: inhibitors of Schistosoma mansoni thioredoxin glutathione reductase; AID 485364; 360,000 tested, 3% active; Potency, µM (highest dose often 114 µM), actives largely listed as inhibitors; Q962Y6; purified TGR, DTNB reduction, TNB absorbance 405 nm; further: nearly all actives have a fitted effect of over 60% in size
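TGR 20 nM + NADPH 100 uM (dispensed conc.), cpd preinc 15 min RT; start with NADPH (500 uM addition) then DTNB (15 mM addition). Kinetic TNB absorbance, 405 nm filter. Four-parameter Hill fit across titration.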
FMDV antiviral: blocks foot and mouth disease virus; FMDV antiviral cell-based qHTS; Potency, µM (doses to about 57.9 µM), most hits filed as inhibitors; 410,000 tested, 1.2% active; calls by dose curve; tested in HEK293T cells; further: read-out not given here; nearly all actives have a fitted effect of over 45% in size
A number is an active result; [ ] = remark or other dose. A selection: hits, their analogues and other compounds. The true share with any hit is near 9.3%. Unless noted, the call rests on the fitted dose curve; in most records, active means well fitted curve in the direction sought with a large enough effect; inconclusive means small, poorly fitted or top-dose-only effect, or another doubt; inactive means no such curve, though single readings can be large; an effect the other way counts as inactive or inconclusive.

How did N#Cc1nc(COc2ccc(Br)cc2)oc1NCCCn1ccnc1 do in these assays?
Vaccinia mCherry: inactive; HCV inh: inconclusive; VACV Venus inh: inactive; HCMV antiviral: inactive; Sm TGR inh: inactive; FMDV antiviral: inactive

How did O=C(NC1C=CS(=O)(=O)C1)c1sc2ccccc2c1Cl (stereo unspecified) do in these assays?
Vaccinia mCherry: 10µM; HCV inh: inconclusive; VACV Venus inh: inconclusive; HCMV antiviral: -84.3; Sm TGR inh: inactive

Results for Cc1ccc(-c2nc(NC(=O)c3nn(C)cc3[N+](=O)[O-])sc2C)cc1C ?
Vaccinia mCherry: 10µM; HCV inh: inconclusive; VACV Venus inh: 12.6µM; HCMV antiviral: -106.9; Sm TGR inh: inactive; FMDV antiviral: 12.6µM

What do the screens show for `O=C(Nc1nc2c(F)cccc2s1)c1ccc([N+](=O)[O-])o1`?
Vaccinia mCherry: inconclusive; HCV inh: inactive; VACV Venus inh: inconclusive; HCMV antiviral: inactive; Sm TGR inh: inactive; FMDV antiviral: inactive

How did Cc1cc(N2CCOCC2)c(F)cc1C(=O)c1ccccc1 do in these assays?
HCV inh: inactive; HCMV antiviral: inactive; Sm TGR inh: inactive; FMDV antiviral: inactive

Results for COc1ccc(OC)c(C(O)c2coc3ccc(O)c(CN4CCOCC4)c23)c1 (stereo unspecified) ?
HCV inh: inconclusive; HCMV antiviral: inactive; Sm TGR inh: inactive; FMDV antiviral: inactive

Results for O=C(NC1CCCCC1)C(c1cccnc1)N(C(=O)CCl)c1ccccc1Cl (stereo unspecified) ?
Vaccinia mCherry: inconclusive; HCV inh: 3.2µM; VACV Venus inh: 10µM; HCMV antiviral: -103; Sm TGR inh: inconclusive; FMDV antiviral: inactive

How did Cc1ccc2c(C(=O)CCl)c(C)[nH]c2c1 do in these assays?
Vaccinia mCherry: inconclusive; HCV inh: inconclusive; VACV Venus inh: inactive; HCMV antiviral: inactive; Sm TGR inh: 1.4µM; FMDV antiviral: inconclusive

Results for CCOC(=O)c1ccc(NC(=O)c2cn(-c3ccccc3)nc2-c2ccc(C)cc2)cc1 ?
Vaccinia mCherry: inactive; VACV Venus inh: inactive; HCMV antiviral: inactive; Sm TGR inh: inactive; FMDV antiviral: inactive

Results for COc1ccc(N2C(=O)CC(c3ccccc3)CC2=O)cc1 ?
Vaccinia mCherry: inactive; HCV inh: inactive; VACV Venus inh: inactive; HCMV antiviral: inconclusive; Sm TGR inh: inactive; FMDV antiviral: inactive

Results for O=C(NCC(=O)N(c1ccc(F)cc1)C(C(=O)NC1CCCCC1)c1cccnc1)c1ccco1 (stereo unspecified) ?
Vaccinia mCherry: inactive; HCV inh: inactive; VACV Venus inh: inactive; HCMV antiviral: inactive; Sm TGR inh: inactive; FMDV antiviral: inactive

How did COc1cccc(N2CC(C(=O)Oc3ccc4ccccc4c3)CC2=O)c1 (stereo unspecified) do in these assays?
HCV inh: inactive; HCMV antiviral: inactive; Sm TGR inh: inactive; FMDV antiviral: inactive

How did CCOc1ccc(C(=O)NCc2ccncc2)cc1 do in these assays?
HCV inh: inactive; VACV Venus inh: inactive; HCMV antiviral: inactive; Sm TGR inh: inactive; FMDV antiviral: inactive

What do the screens show for `CC(C)(C)OC(=O)NCCCCCNC(=O)c1[nH]cnc1C(=O)Nc1ccccc1`?
Vaccinia mCherry: inconclusive; HCV inh: inactive; VACV Venus inh: inactive; HCMV antiviral: inactive; Sm TGR inh: inactive; FMDV antiviral: inactive

What do the screens show for `COc1ccc(C(=O)Nc2ccc(S(=O)(=O)N3CCCCC3C)cc2)c(OC)c1OC` (stereo unspecified)?
Vaccinia mCherry: inactive; HCV inh: 11µM; VACV Venus inh: inactive; HCMV antiviral: inactive; Sm TGR inh: inactive

How did Cc1c(N2CCCC2)cc2c(c1NC(=O)c1ccccc1Cl)C(C)(C)CC2(C)C do in these assays?
Vaccinia mCherry: inactive; HCV inh: 25.1µM; VACV Venus inh: inactive; HCMV antiviral: inactive; Sm TGR inh: inactive; FMDV antiviral: inactive

What do the screens show for `Oc1cc(OCc2ccccc2)ccc1-c1[nH]ncc1-c1ccccc1`?
Vaccinia mCherry: inconclusive; HCV inh: inactive; VACV Venus inh: inconclusive; HCMV antiviral: inconclusive; Sm TGR inh: inactive; FMDV antiviral: inactive

How did Cc1ccc(-c2cc(C(=O)NCc3ccco3)c3ccccc3n2)o1 do in these assays?
HCV inh: inconclusive; VACV Venus inh: inactive; HCMV antiviral: inactive; Sm TGR inh: 18µM; FMDV antiviral: inactive

What do the screens show for `Cn1c(=O)n(C)c2cc([N+](=O)[O-])c(N3CCN(C(=O)c4ccccc4Cl)CC3)cc21`?
Vaccinia mCherry: inactive; HCV inh: inconclusive; VACV Venus inh: inactive; HCMV antiviral: -78; Sm TGR inh: inactive

Results for COCCNc1oc(-c2ccco2)nc1S(=O)(=O)c1ccccc1 ?
Vaccinia mCherry: inactive; HCV inh: inactive; VACV Venus inh: inactive; Sm TGR inh: 50.1µM; FMDV antiviral: inactive

What do the screens show for `CCOc1ccc(NC(=O)CN2CCN(C3CCCCC3)C(=O)C2=O)cc1`?
Vaccinia mCherry: inactive; VACV Venus inh: inactive; HCMV antiviral: inactive; Sm TGR inh: inactive; FMDV antiviral: inactive

How did CCOC(=O)Cc1csc(NC(=O)c2ccc(S(=O)(=O)N3CCOCC3)cc2)n1 do in these assays?
Vaccinia mCherry: inactive; HCV inh: inconclusive; VACV Venus inh: inactive; HCMV antiviral: inactive; Sm TGR inh: inactive; FMDV antiviral: inactive

Results for CCOc1ccccc1NC(=S)NC(=O)C1CC1 ?
Vaccinia mCherry: inactive; HCV inh: inactive; VACV Venus inh: inactive; HCMV antiviral: -63.6; Sm TGR inh: inconclusive; FMDV antiviral: inactive

How did COc1c(Cl)cc(-c2noc(C)c2C(=O)NCc2ccccc2)cc1Cl do in these assays?
Vaccinia mCherry: inactive; HCV inh: inactive; VACV Venus inh: inactive; HCMV antiviral: -68; Sm TGR inh: inactive; FMDV antiviral: inactive

What do the screens show for `C/C(=N\Nc1cc(C)nc(NCc2ccccc2)n1)c1cccc([N+](=O)[O-])c1`?
HCV inh: 2µM; HCMV antiviral: inactive; Sm TGR inh: inactive; FMDV antiviral: inactive

How did CCC1(C)Cc2nc3[nH]c(=S)n(-c4ccccc4)c(=O)c3cc2CO1 (stereo unspecified) do in these assays?
Vaccinia mCherry: inactive; HCV inh: inactive; VACV Venus inh: inactive; HCMV antiviral: -63; Sm TGR inh: inactive; FMDV antiviral: inactive

What do the screens show for `COc1ccsc1C(=O)NCCN1CCOCC1`?
Vaccinia mCherry: inactive; HCV inh: inactive; VACV Venus inh: inactive; HCMV antiviral: inactive; Sm TGR inh: inactive; FMDV antiviral: inactive

How did N=c1n(CC(=O)c2ccc(Br)cc2)c2ccccc2n1Cc1ccccc1 do in these assays?
Vaccinia mCherry: inconclusive; HCV inh: inconclusive; VACV Venus inh: 11µM; HCMV antiviral: -61; Sm TGR inh: inactive; FMDV antiviral: inactive

How did Cc1cc(C)c(Cn2c(=O)n(-c3ccccc3Cl)c(=O)c3c(C)c(C(=O)N(C)C)sc32)c(C)c1 do in these assays?
Vaccinia mCherry: inactive; VACV Venus inh: inactive; HCMV antiviral: inactive; Sm TGR inh: inactive; FMDV antiviral: inactive

What do the screens show for `O=C(NCc1ccco1)C1(S(=O)(=O)c2ccccc2)CC=CC1`?
Vaccinia mCherry: inactive; HCV inh: inactive; VACV Venus inh: inactive; HCMV antiviral: inactive; Sm TGR inh: inactive; FMDV antiviral: inactive
